# Experimental data reported in the supplement of paper PMC5662767.
# Where a name gives a salt, the structure may show the parent alone.
# Tested on: Drosophila S2 cl14 SmoIP sensor cells
# Experiment: normalized SmoIP GFP fluorescence (untreated unstimulated = 0%, untreated Hh-stimulated = 100%); higher = more Smo activation sensor fluorescence
# Settings: compound concentration: 2 uM, 24 h
# [1] = stimulation: Hh conditioned medium (+Hh)
# [2] = stimulation: mock conditioned medium (-Hh)
# 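Note: flow cytometry read-out as median GFP intensity of gated cells, compounds added 30 min before Hh-conditioned or mock medium, mock-treated cells serving as unstimulated baseline.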
SMILES,normalized SmoIP GFP fluorescence [1] [%],normalized SmoIP GFP fluorescence [2] [%]
COc1cc2ncnc(Oc3cccc(NC(=O)Nc4cc(C(C)(C)C(F)(F)F)on4)c3)c2cc1OC,138,-13.4
Cc1ccc(C(=O)c2cc(O)c(O)c([N+](=O)[O-])c2)cc1 [tolcapone],108,-2.48
COc1ccc2c(Oc3ccc(NC(=O)c4c(C)n(CC(C)(C)O)n(-c5ccccc5)c4=O)nc3)ccnc2c1,158,-1.11
CN(C)C(=O)Nc1cccc(-c2ccc(N(C)C)cc2)c1 [atglistatin],130,18.1
CC(C)C[C@H](NC(=O)CNC(=O)c1cc(Cl)ccc1Cl)B1OC(=O)C(CC(=O)O)(CC(=O)O)O1,157,31
Cc1ccc(-c2cc(C(F)(F)F)nn2-c2ccc(S(N)(=O)=O)cc2)cc1 [Celecoxib],111,2.11
CC1(COc2ccc3c(c2)ncn3-c2ccc3cccc(N4CCC(N)CC4)c3n2)COC1,260,77.9
Cc1cccc(CC(=O)N2CCc3c2ccc(-c2cn(C)c4ncnc(N)c24)c3F)n1,102,-1.63
Cn1cc(C2=C(c3ccc(Cl)cc3Cl)C(=O)NC2=O)c2ccccc21,115,16.5
CC(C)(C)C#Cc1cc(N(C(=O)[C@H]2CC[C@H](C)CC2)[C@H]2CC[C@H](O)CC2)c(C(=O)O)s1,118,10.4
Cc1ncc(-c2ccnc(Nc3ccc(S(C)(=O)=O)cc3)n2)n1C(C)C,156,11.2
CN(C)CCCCC(=O)Nc1ccc(NC(=S)NC(=O)c2ccc(C(C)(C)C)cc2)cc1 [tenovin-6],112,3.49
CCCCc1nc(Cl)c(CO)n1Cc1ccc(-c2ccccc2-c2nnn[nH]2)cc1 [losartan-potassium],90.8,-1.56
CN1CCN(c2cccc(Nc3nc4c(-c5ccc(S(C)(=O)=O)cc5)cccn4n3)c2)CC1,92.1,-3.39
CC(C)(C)c1ccc(C(=O)CCCN2CCC(OC(c3ccccc3)c3ccccc3)CC2)cc1 [ebastine],135,18.3
Nc1c(Br)cc(Br)cc1CN[C@H]1CC[C@H](O)CC1 [ambroxol-hcl],106,-2.82
CN1[C@@H]2CC[C@H]1C[C@@H](OC(=O)c1c[nH]c3ccccc13)C2 [Tropisetron-hydrochloride],116,-14.9

SMILES,normalized SmoIP GFP fluorescence [1] [%],normalized SmoIP GFP fluorescence [2] [%]
CC(C)(Cc1ccc2ccccc2c1)NC[C@@H](O)COc1cccc(Cl)c1C#N,157,12.8
CCN(c1cc(-c2ccc(CN3CCOCC3)cc2)cc(C(=O)NCc2c(C)cc(C)[nH]c2=O)c1C)C1CCOCC1,106,-3.39
CCc1c2c(nc3ccc(O)cc13)-c1cc3c(c(=O)n1C2)COC(=O)[C@]3(O)CC,95.2,5.3
CN1CCN(CCCN2c3ccccc3Sc3ccc(C(F)(F)F)cc32)CC1 [trifluoperazine-dihydrochloride],108,4
Cc1ccccc1-n1c(Cn2nc(-c3cccc(O)c3)c3c(N)ncnc32)nc2cccc(C)c2c1=O,101,-5.98
Cc1cc(-c2ccc(CC(=O)Nc3ccc(-c4cccnc4)cc3)cc2)ccn1,247,10.6
CO[C@H]1C[C@@H]2CC[C@@H](C)[C@@](O)(O2)C(=O)C(=O)N2CCCC[C@H]2C(=O)O[C@H]([C@H](C)C[C@@H]2CC[C@@H](O)[C@H](OC)C2)CC(=O)[C@H](C)/C=C(\C)[C@@H](O)[C@@H](OC)C(=O)[C@H](C)C[C@H](C)/C=C/C=C/C=C/1C [Rapamycin],26.9,19.1
CNC(=O)c1ccc(N2C(=S)N(c3cnc(C#N)c(C(F)(F)F)c3)C(=O)C23CCC3)cc1F,105,-0.0369
COc1cc(OC)c(NC(=O)Nc2cc(C)on2)cc1Cl,114,-5.98
Cc1ccc(S(=O)(=O)NC(=O)NN2CC3CCCC3C2)cc1 (stereo not drawn) [gliclazide-diamicron],111,-13.7
COC[C@H](NC(=O)c1cnc(C)s1)C(=O)N[C@@H](COC)C(=O)N[C@@H](Cc1ccccc1)C(=O)[C@@]1(C)CO1 [oprozomib-onx-0912],81.9,26.7
CC(C)(C)OC(=O)N[C@H]1CCCCC/C=C\[C@@H]2C[C@@]2(C(=O)NS(=O)(=O)C2CC2)NC(=O)[C@@H]2C[C@@H](OC(=O)N3Cc4cccc(F)c4C3)CN2C1=O [Danoprevir],111,13
N#CC[C@H](C1CCCC1)n1cc(-c2ncnc3[nH]ccc23)cn1,112,1.03
Cc1cc(CN2CCN(c3c(Br)cnc4nc(-c5ccc(N6CCN(C)CC6)cc5)[nH]c34)CC2)no1,123,20.5
CNC(=O)Nc1ccc(-c2nc(N3CC4CCC(C3)O4)c3cnn(C4CCC5(CC4)OCCO5)c3n2)cc1,41.3,-8.33
Cc1cc(C)c(CNC(=O)c2cc(-c3ccc(CN4CCOCC4)cc3)cc3c2cnn3C2CCCC2)c(=O)[nH]1,104,-0.264
CCOC(=O)c1ccc(OC(=O)CCCCCNC(=N)N)cc1 [gabexate-mesylate],120,-12.6
